# Measured values reported in PubChem BioAssay (NCI).
# Compounds without any hit were thinned out: in the full panel of roughly 79,000, 15% have a hit. A number with no mark means an inactive call. Active and inactive are the calls of the source. Cut-off read from the data, not from the text of the source: active = growth inhibition above about 70%; inactive = the rest.
# How the values were obtained:
# [1] = NCI Yeast Anticancer Drug Screen. Data for the rad50 strain (AID 155);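 note: 0% = growth of vehicle-only cultures of the same strain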; details: S. cerevisiae rad50 strain growth inhibition, hits give high values
# How it was run: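 Genetically altered yeast (DNA repair pathway); compound treatment; growth inhibition vs vehicle ctrl.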
# [2] = NCI Yeast Anticancer Drug Screen. Data for the mec2-1 strain (AID 157); details: S. cerevisiae mec2-1 strain, hits give high values
# How it was run: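 mec2-1 yeast strain, carrying an alteration in DNA damage repair or cell cycle control, was exposed to compounds; growth inhibition was measured relative to vehicle-treated controls.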
# [3] = NCI Yeast Anticancer Drug Screen. Data for the sgs1 mgt1 strain (AID 161);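 note: 0% = growth of cultures given vehicle only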; details: S. cerevisiae sgs1 mgt1 strain, hits give high values
# How it was run: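 Growth of a repair-deficient yeast mutant was monitored after compound treatment and expressed as inhibition relative to vehicle-treated cultures.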
# [4] = NCI Yeast Anticancer Drug Screen. Data for the cln2 rad14 strain (AID 165);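 note: 0% = growth equal to vehicle treated cultures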; details: S. cerevisiae cln2 rad14 strain, hits give high values
# How it was run: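 Yeast carrying cln2 and rad14 alterations (cell cycle control and DNA damage repair) were exposed to compounds. Growth inhibition was measured against vehicle-treated controls.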
# [5] = NCI Yeast Anticancer Drug Screen. Data for the bub3 strain (AID 167); details: S. cerevisiae bub3 mutant strain, hits give high values
# How it was run: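 Yeast carrying a defined mutation is treated with each compound, and growth is compared with that of vehicle-exposed cells to give inhibition.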
# [6] = NCI Yeast Anticancer Drug Screen. Data for the mlh1 rad18 strain (AID 175); details: S. cerevisiae mlh1 rad18 strain growth inhibition, hits give high values
# How it was run: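 Growth inhibition of the yeast strain was measured after compound exposure and expressed relative to vehicle-treated controls. The strain carries defined defects in DNA damage repair.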
# [7] = at 5.0 µM (retest, dose inferred, filed as 0.5)
# [8] = at 50.0 µM (retest, dose inferred, filed as 5.0)
SMILES,"growth inhibition [1, 7]","growth inhibition [1, 8]",growth inhibition ([1]; at 50.0 µM),"growth inhibition [2, 7]","growth inhibition [2, 8]",growth inhibition ([2]; at 50.0 µM),"growth inhibition [3, 7]","growth inhibition [3, 8]",growth inhibition ([3]; at 50.0 µM),"growth inhibition [4, 7]","growth inhibition [4, 8]",growth inhibition ([4]; at 50.0 µM),"growth inhibition [5, 7]","growth inhibition [5, 8]",growth inhibition ([5]; at 50.0 µM),"growth inhibition [6, 7]","growth inhibition [6, 8]",growth inhibition ([6]; at 50.0 µM)
O=C1CSC(=S)N1c1cccc(Cl)c1,20%,28%,40.5%,15%,23%,86% (active),13%,94% (active),79.6% (active),9%,73% (active),19.4%,8%,92% (active),70.2% (active),24%,48%,91.7% (active)
O=C(c1ccccc1)C1Cc2ccccc2C1=O (configuration not stated),2%,39%,78.5% (active),-16%,2%,50.1%,0%,5%,86.5% (active),3%,1%,19.8%,35%,13%,4.4%,2%,11%,84.2% (active)
O=c1cccc(C2CCc3cc(O)ccc3C2)[nH]1 (configuration not stated),-5%,3%,-2.85%,3%,1%,3.35%,-3%,4%,-5.05%,1%,-18%,22.6%,-3%,-11%,-11.3%,-6%,5%,13.2%
O=C1C(C=NC(=S)c2ccccc2)=C(O)c2ccccc21,22%,72% (active),-13.8%,23%,68%,-12.1%,33%,68%,2.35%,20%,48%,10.1%,31%,81% (active),-4.7%,32%,87% (active),6.45%
Cc1ccc(-n2c(CSc3ccc(Cl)cc3)nnc2SCc2nc3ccccc3[nH]2)cc1,-22%,8%,46.9%,-16%,-9%,73.1% (active),-28%,7%,42.7%,-4%,5%,70.5% (active),1%,-3%,3.9%,2%,-4%,66.6%
Cc1c(C(C)(C)C)cc(C(C)(C)C)c(O)c1CN(C)Cc1c(C)c(C(C)(C)C)cc(C(C)(C)C)c1O,-3%,8%,99.5% (active),-8%,3%,99.3% (active),3%,33%,99.6% (active),-6%,-3%,99.5% (active),-3%,13%,99.4% (active),4%,17%,99.5% (active)
CCN(CC)c1cccc(OC(=O)Nc2cccc(C(F)(F)F)c2)c1,50%,73% (active),84% (active),37%,73% (active),81.2% (active),42%,80% (active),83.8% (active),28%,64%,82.9% (active),42%,79% (active),87.6% (active),44%,88% (active),83.4% (active)
CC(C)=C1C=C2CCC3C(C)(C(=O)O)CCCC3(C)C2CC1 (configuration not stated) (tested in a mixture with another compound),-4%,90% (active),72.5% (active),-5%,61%,40.1%,-5%,48%,59.4%,-5%,47%,20.3%,-7%,98% (active),38.8%,-1%,76% (active),60.8%
CC(C)(C)CC(C)(C)c1ccc(O)cc1O,7%,99% (active),99.5% (active),7%,99% (active),99.5% (active),-3%,99% (active),99.2% (active),2%,98% (active),98.8% (active),36%,99% (active),98.8% (active),6%,99% (active),99.3% (active)
C=CC(=O)N1C/C(=C\c2ccc([N+](=O)[O-])cc2)C(=O)/C(=C/c2ccc([N+](=O)[O-])cc2)C1,46%,96% (active),28.7%,33%,97% (active),51.5%,39%,97% (active),87.3% (active),26%,96% (active),88% (active),25%,96% (active),83.9% (active),58%,96% (active),81.5% (active)
CCCCCCCCCCCCCCCC[N+](C)(C)CCCCCC(=O)OC,99% (active),99% (active),98.9% (active),100% (active),100% (active),99.1% (active),100% (active),100% (active),99% (active),99% (active),99% (active),97.4% (active),100% (active),100% (active),98.5% (active),100% (active),100% (active),98.7% (active)
Cn1c(=O)cc2c3c(ccc(C(=O)O)c31)C(=O)c1ccccc1-2,40%,34%,80.2% (active),10%,50%,36.2%,2%,27%,45.1%,-8%,22%,16.5%,1%,62%,61.8%,12%,50%,51.7%
COc1ccc2c(C)c(N=C=S)c(=O)oc2c1,35%,79% (active),60.2%,13%,78% (active),69%,34%,81% (active),48%,6%,33%,1.75%,29%,87% (active),89% (active),42%,89% (active),74.7% (active)
Cc1ccc(C(C)C)c(O)c1N/N=C/c1cc(Cl)ccc1O,2%,55%,73% (active),3%,25%,-0.3%,1%,82% (active),41.9%,2%,26%,-4.05%,1%,48%,58.1%,2%,83% (active),36.8%
CC(C)(C)C(=O)OC12/C(=N/O)CCCCCC1c1ccccc12 (configuration not stated),-17%,88% (active),81.8% (active),6%,92% (active),86% (active),-12%,89% (active),81.2% (active),31%,96% (active),85.3% (active),-9%,93% (active),84.2% (active),14%,92% (active),80.5% (active)
O=C(CC1Sc2ccccc2NC1=O)Nc1ccc([N+](=O)[O-])cc1[N+](=O)[O-] (configuration not stated),30%,81% (active),88% (active),25%,89% (active),93.3% (active),51%,98% (active),81.8% (active),34%,62%,28.9%,36%,97% (active),92% (active),51%,96% (active),86.9% (active)
Cc1cc(C)[nH]c(=S)n1.[Pt],-1%,-9%,8.7%,0%,-3%,35.2%,-2%,-5%,12.2%,2%,7%,81.3% (active),2%,-2%,21.9%,-2%,-7%,0.5%
CCC(CC)(c1ccc(C)cc1)c1ccc(C)cc1,-12%,99% (active),99.5% (active),-10%,99% (active),99.2% (active),-6%,99% (active),98.8% (active),-80%,99% (active),77.2% (active),22%,-55%,92.3% (active),7%,99% (active),99.6% (active)
N#CC12CC3=C(N=C1NC1=C(CCc4ccccc41)C2)c1ccccc1CC3 (configuration not stated),24%,51%,57.8%,19%,34%,42.8%,20%,44%,48.5%,18%,29%,17.9%,23%,45%,51.1%,20%,60%,24.6%
